# Only some compounds are listed: those with a hit (about 9.2% of all), similar ones and a draw of the others.
# HTT ATP protect – Huntington cell model cytoprotection by ATP luminescence; 230,000 tested, 0.14% active; PC12 HTT-Q103 induced, cytoprotection, ATP luminescence, 40 h; Potency, µM (top dose mostly 56.4 µM), for inactives: cytoprotection (ATP increase), hits mostly activators; AID 1471; active = well fitted curve in the direction sought with a large enough effect; inconclusive = small, poorly fitted or top-dose-only effect, or another doubt; inactive = no such curve, though single readings can be large; an effect the other way counts as inactive or inconclusive; also: % of control where 0% means no effect; nearly all actives have a fitted effect of over 45% in size
#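 Readout: ATPlite luminescence (ATP level). Model: stable PC12, inducible Htt exon1 Q103-GFP. Inducer: tebufenozide, 100 nM final. Compounds: dose series. No G418 in medium.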
# HttQ103 aggreg – inhibitors of mutant huntingtin aggregate formation in PC12 cells. PC12 HttQ103-GFP aggregates, Acumen cytometry, 40 h. Potency, µM (series often up to 46.1 µM), inactives show at the highest dose activity change, negative = inhibition, actives largely listed as inhibitors. 220,000 tested, 1.1% active. AID 1688; active = well fitted curve in the direction sought with a large enough effect; inconclusive = small, poorly fitted or top-dose-only effect, or another doubt; inactive = no such curve, though single readings can be large; an effect the other way counts as inactive or inconclusive; also: % is scaled to controls: 0 for no effect and ±100 for the full control effect; nearly all actives have a fitted effect of over 60% in size
#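 Read-out: GFP aggregate count by laser scanning cytometer (488 nm excitation, 500-530 nm emission, 1–25 µm objects >6 SD above background). Cells: PC12, inducible HTTex1-Q103-GFP, 100 nM tebufenozide; compounds titrated.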
# KDM4E inh – inhibitors of human JMJD2E histone demethylase. B2RXH2. JMJD2E catalytic domain, FDH-coupled NADH fluorescence (FDH is formaldehyde dehydrogenase). 230,000 tested, 1.6% active. Potency, µM (titrated, usually from 57.1 µM), inactives show at the top dose activity change, negative = inhibition, usual class: inhibitors;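 also: 0% = wells with enzyme and -100% = buffer wells without enzyme; nearly all actives have a fitted effect of over 50% in size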
# HPGD inh – HPGD (human) dehydrogenase inhibition. Potency, µM, for inactives: at the top dose activity change, negative = inhibition, actives largely listed as inhibitors. 150,000 tested, 4.3% active. purified HPGD, NADH fluorescence kinetic, PGE2 substrate. P15428; also: % is scaled to controls: 0 for no effect and ±100 for the full control effect
# Target sequence (P15428 whole entry, looked up): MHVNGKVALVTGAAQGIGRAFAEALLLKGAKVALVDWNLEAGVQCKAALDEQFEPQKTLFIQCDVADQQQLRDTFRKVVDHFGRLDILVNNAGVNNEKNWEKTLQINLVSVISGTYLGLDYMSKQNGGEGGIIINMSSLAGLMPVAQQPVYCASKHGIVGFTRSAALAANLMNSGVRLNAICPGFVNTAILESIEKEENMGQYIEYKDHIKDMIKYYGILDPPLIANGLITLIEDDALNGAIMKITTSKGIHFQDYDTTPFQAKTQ
#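 NADH formation kinetics: reaction with 30 uM PGE2 and 1 mM NAD+ (final), 20 nM enzyme, Tris-HCl pH 8 with Tween 20, after 15 min compound preincubation at room temperature. Fluorescence change, last versus first of five reads.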
# ALDH1A1 block – blocks purified human ALDH1A1 activity; Purified ALDH1A1, NADH fluorescence, propionaldehyde substrate; Potency, µM (top dose mostly 75.3 µM), for the others: at the highest dose activity, negative = inhibition, actives largely listed as inhibitors; 220,000 tested, 7.3% active;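 also: plate controls were no enzyme wells and a reference inhibitor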
# Target sequence (P00352 whole entry, looked up): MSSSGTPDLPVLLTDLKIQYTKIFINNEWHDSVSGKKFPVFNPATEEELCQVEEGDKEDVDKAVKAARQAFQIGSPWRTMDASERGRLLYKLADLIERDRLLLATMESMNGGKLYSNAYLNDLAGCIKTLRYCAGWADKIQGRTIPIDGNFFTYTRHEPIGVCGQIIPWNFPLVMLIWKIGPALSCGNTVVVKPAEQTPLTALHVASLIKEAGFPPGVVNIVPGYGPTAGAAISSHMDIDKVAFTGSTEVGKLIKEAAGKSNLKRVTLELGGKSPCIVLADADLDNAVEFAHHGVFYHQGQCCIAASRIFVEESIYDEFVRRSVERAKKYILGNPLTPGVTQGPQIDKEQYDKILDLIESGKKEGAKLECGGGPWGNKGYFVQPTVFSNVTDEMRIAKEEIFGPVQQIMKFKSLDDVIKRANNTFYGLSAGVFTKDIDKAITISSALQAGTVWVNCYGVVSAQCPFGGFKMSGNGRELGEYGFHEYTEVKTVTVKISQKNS
# LMNA splice mod – changes lamin A minigene splicing in HeLa cells | HeLa LMNA splicing GFP/RFP minigene ratio, 48 h | Potency, µM (highest dose often 46.1 µM), without a hit: top-dose ratio change, negative = inhibition, actives largely listed as inhibitors | 200,000 tested, 0.01% active | AID 1487; active = well fitted inhibition curve with a large enough effect in the signal ratio, with a control signal flat, not every such curve was filed as active; inconclusive = small, poorly fitted or top-dose-only effect, or effect the other way, or a change in a side signal; the % refers to the signal ratio; also: % is scaled to controls: 0 for no effect and ±100 for the full control effect
#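 S3 HeLa stable clones carrying a lamin A-EGFP splicing minigene plus DsRed2 were seeded at 600 cells/well in Opti-MEM with 2% FBS, pin-dosed and incubated 48 h at 37°C. Acumen cytometry (488 nm) gave the GFP/RFP total-intensity ratio.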
# * = called active by the depositor; ? = inconclusive; . = not tested or not shown; [ ] = another dose, or the depositor's remark. Unless noted, calls follow the shape of the dose curve; as a rule, active = well fitted inhibition curve with a large enough effect (not every such curve was filed as active); inconclusive = small, poorly fitted or top-dose-only effect, or another doubt; inactive = no such curve, though single readings can be large or run the other way. Potency is read from the fitted curve at half-maximal effect.
SMILES,HTT ATP protect,HttQ103 aggreg,KDM4E inh,HPGD inh,ALDH1A1 block,LMNA splice mod
c1ccc(CSc2ccc(-c3cccs3)nn2)cc1,5%[10 µM],11%,-3%,-5%,16%,-9%
Cn1cnnc1SCC(=O)Nc1ccc2nc(SCc3cccc4ccccc34)sc2c1,14%[10 µM],?,-1%,-17%,14µM*,?
COc1cc(C2OCC3C(c4ccc(OC5OC(CO)C(O)C(O)C5O)c(OC)c4)OCC23)ccc1O (centres undefined),17%[10 µM],5%[9.22 µM],28µM*,.,-9%,.
O=C(c1cccc2ccccc12)N1CCN(c2ccc([N+](=O)[O-])c(N3CCOCC3)c2)CC1,2%[10 µM],1%,-4%,-19%,10µM*,-14%
Cc1ccc(C(=O)N/N=C2\CCSC2)cc1[N+](=O)[O-],.,?,-1%,-7%,13µM*,-9%
Cc1ccc(NC(=O)CN2CCN(S(=O)(=O)c3ccc(C(C)C)cc3)CC2)cc1F,.,.,.,.,.,0%[46 µM]
COc1cc(/C=C2\SC(c3ccccc3)=NC2=O)cc(Cl)c1O,25%,1%[9.22 µM],?,.,5µM*,.
O=C(O)[C@H]([C@H]1NCCS1)N1Cc2ccccc2C1,3%[10 µM],.,.,.,.,.
COc1ccc(Oc2ncc3nc(CCc4ccccc4)c(=O)n(C)c3n2)cc1,-64%,.,.,-5%,?,.
CCOCCCNC(=O)/C(C#N)=C/c1cc(OC)c(O)c([N+](=O)[O-])c1,-41%,18%,?,.,13µM*,.
O=C(Nc1cccc(S(=O)(=O)Nc2ccc(Cl)cc2)c1)c1ccc(Cl)nc1,26%[10 µM],?,3%,.,5%,?
O=C(CSc1nnc(C2COc3ccccc3O2)o1)N1CCN(c2ccccc2)CC1 (centres undefined),-25%,3%,9%,.,3%,.
CC(=O)N(C(C)=O)c1ncc2c([nH]c3ccccc32)c1C#N,-5%,3.2µM*,?,?,?,8%
Cc1ccc(NC(=O)NCc2c(C)nn(C)c2C)cc1Cl,-58%,25%,3%,.,-3%,-4%[46 µM]
Cc1onc(-c2ccccc2Cl)c1C(N)=O,-3%[10 µM],-3%,4%,-1%,4%,8%
COc1cc(CCCN2C(N)=NC[C@@H]2Cc2ccccc2)cc(OC)c1OC,-3%[10 µM],20%[9.22 µM],2%,.,.,.
N/C(Cc1ccc(Cl)cc1Cl)=N\OC(=O)c1ccc(Br)o1,25%[10 µM],4%[9.22 µM],-17%,.,.,-12%[46 µM]
Cc1cnc(NC(=O)[C@H](C)N2C(=O)C3CCCCC3C2=O)s1 (some centres undefined),-5%,-24%,-8%,.,3%,.
Clc1ccccc1-c1nc(NC2CCNCC2)c2ccccc2n1,-56%,.,.,.,-12%,-15%
COc1ccc(OC)c2sc(N3CCCCC3)nc12,-3%[10 µM],-1%,4%,16µM*,?,13%
N#Cc1c(NC(=O)CSc2ncnc3sccc23)oc(-c2ccco2)c1-c1ccco1,6%[10 µM],13%,-14%,?,10µM*,-8%
COc1ccccc1CN1CC[C@@]2(CCCN(C(=O)c3cnccn3)C2)C1,?,.,.,-5%,2%,.
O=C(Nc1nc2ccc(S(=O)(=O)N3CCCC3)cc2s1)C1CCCCC1,-64%[10 µM],-12%,-13%,20µM*,8.9µM*,?
COc1cc(NC(=S)N2CCN(c3ccccn3)CC2)cc(OC)c1OC,-8%,5%,-5%,.,?,.
O=C(c1ccc(-c2ccc(Cl)cc2)o1)N1CCN(c2ccc([N+](=O)[O-])cc2Cl)CC1,3%[10 µM],7.1µM*,-2%,-16%,3.2µM*,?
SMILES,HTT ATP protect,HttQ103 aggreg,KDM4E inh,HPGD inh,ALDH1A1 block,LMNA splice mod
COc1cccc2cc(C(=O)N3CCN(C45CC6CC(CC(C6)C4)C5)CC3)c(=O)oc12,-11%[10 µM],1%,-1%,-28%,?,13%
Cc1[nH]n(-c2ccc(Cl)cc2)c(=O)c1N=Nc1cccnc1,-15%[10 µM],9%[9.22 µM],-4%,.,.,.
O=C(c1cnccn1)N1CCC[C@@]2(CCN(c3ccncc3)C2)C1,-30%,.,.,-6%,5%,.
O=C(CSc1ncnc2c1cnn2Cc1ccccc1)Nc1ccc2c(c1)OCCO2,-4%[0.074 µM],-2%,0%,0%,13µM*,-19%
O=C1N=C(N2CCN(c3cccc4ccccc34)CC2)S/C1=C/c1cccs1,4%[10 µM],?,-5%,-6%,-4%,-1%
CCN(CC)CCN1C(=O)C(=O)/C(=C(/O)c2cccc(OC)c2)C1c1ccccn1 (centres undefined),-29%,16%,?,32µM*,?,14%
O=C(NCCc1nc2ccccc2[nH]1)c1ccc([N+](=O)[O-])cc1,-2%[10 µM],-6%[9.22 µM],12%,.,5%,.
CC1CC(=O)Nc2ccccc2N1C(=O)CN1CCN(c2ccccc2)CC1 (centres undefined),-36%,9%,2%,.,3%,.
O=C(NCc1ccco1)c1ccc2c(=O)n(-c3ccccc3)c(=S)[nH]c2c1,-8%,9%,11%,-3%,0.22µM*,-1%
CC(=O)N1CCN(c2ccc(NC(=O)C(C)Oc3ccc(Cl)cc3Cl)cc2)CC1 (centres undefined),3%,19%[9.22 µM],-11%,20µM*,?,9%
CCOC(=O)CNC(c1ccccc1)c1cc(Br)ccc1NC(=O)CCN1CCOCC1 (centres undefined),30%[10 µM],-2%,3%,32µM*,?,?
CCOC(=O)c1c(NC=O)sc2c1CCC2,19%,4%,5%,-6%,-10%,7%
CC(=O)Oc1cc(C(F)(F)F)ccc1C(=O)O,?,-10%[20.6 µM],?,?,?,-10%
O=C(NCc1cccnc1)c1cc(Sc2cccc(Cl)c2)nc2ccccc12,8%[10 µM],-5%,-14%,-16%,11µM*,?
O=C(Nc1cc(S(=O)(=O)Nc2ccc(Cl)cc2)ccc1O)c1ccc(S(=O)(=O)N2CCCCCC2)cc1,-9%[10 µM],1%,-19%,.,3.2µM*,.
COc1ccc(C(=O)NCC23C=CC(O2)C2C(=O)N(Cc4ccccc4)C(=O)C23)cc1 (centres undefined),-13%,12%,8%,-7%,7.9µM*,-13%
CCCCC(CC)C(=O)N1CCN(C(=O)c2ccco2)CC1 (centres undefined),-49%,-10%,-2%,.,25µM*,-16%[46 µM]
CC(C)c1ccc(CNc2c([N+](=O)[O-])c(=O)oc3ccccc23)cc1,-22%[10 µM],38%,6%,.,0%,.
O=C(Nc1ccc2c(c1)OCCO2)c1ccc(S(=O)(=O)N2CCCCC2)cc1,-1%[10 µM],?,-10%,-14%,25µM*,?
O=C(Nc1ccccc1N1CCOCC1)c1ccc(N2CCOCC2)c([N+](=O)[O-])c1,.,20%,0%,.,?,.
O=C(COC(=O)c1ccc([N+](=O)[O-])o1)Nc1cccc(S(=O)(=O)N2CCOCC2)c1,-26%[10 µM],-6%,2%,-18%,1µM*,9%
CO[C@H]1OC2O[C@@]3(C)CC[C@H]4[C@H](C)CC[C@@H]([C@H]1C)[C@@]24OO3 (some centres undefined),-52%,-29%,.,.,.,?
O=C(O)c1ccc(COc2ccc3c(c2)CCC3)cc1,10%[10 µM],-12%[9.22 µM],1%,.,.,.
C=CCc1cc(C(=O)N2CCCCC2)ccc1O,10%[1.9 µM],22µM*,3%,4µM*,?,?

# Screens from PubChem BioAssay.
